A short description of test [1]: NCI Yeast Anticancer Drug Screen. Data for the rad50 strain (AID 155).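 Further: 0% = growth of vehicle-only cultures of the same strain.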 Particulars: S. cerevisiae rad50 strain growth inhibition, active compounds read high. The procedure, abridged: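 Growth of the mutant yeast was measured after compound exposure and referenced to vehicle-treated cultures.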
Test [2] can be described thus: NCI Yeast Anticancer Drug Screen. Data for the mec2-1 strain (AID 157). Particulars: S. cerevisiae mec2-1 strain, active compounds read high. The method, boiled down: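 Test agents were screened against the mec2-1 yeast strain, with defined DNA repair or cell cycle alteration. Growth was scored as inhibition against vehicle-only controls.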
Test [3] is described as follows: NCI Yeast Anticancer Drug Screen. Data for the sgs1 mgt1 strain (AID 161).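 Further: 0% = growth of cultures given vehicle only.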 Particulars: S. cerevisiae sgs1 mgt1 strain, active compounds read high. The method, boiled down: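 Inhibition of yeast growth, normalised to vehicle-treated controls, is reported for a strain bearing genetic alterations in DNA damage repair.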
A short description of test [4]: NCI Yeast Anticancer Drug Screen. Data for the cln2 rad14 strain (AID 165).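 Further: 0% = growth equal to vehicle treated cultures.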 Particulars: S. cerevisiae cln2 rad14 strain, active compounds read high. The procedure, abridged:
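Growth of compound-exposed yeast (cln2 rad14 genotype) measured and expressed as inhibition relative to vehicle.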

The nature of test [5]: NCI Yeast Anticancer Drug Screen. Data for the bub3 strain (AID 167). Particulars: S. cerevisiae bub3 mutant strain, active compounds read high. The procedure, abridged:
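Whole-cell yeast assay. The mutant strain was incubated with compounds, and growth inhibition was determined by comparison with vehicle-treated cells.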

Test [6] is described as follows: NCI Yeast Anticancer Drug Screen. Data for the mlh1 rad18 strain (AID 175). As to conditions: S. cerevisiae mlh1 rad18 strain growth inhibition, active compounds read high. The method, boiled down: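 In this whole-cell yeast screen, a strain with altered DNA damage repair is challenged with compound, and its growth is measured against matched vehicle-treated controls.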

Where [7] appears, read: at 5.0 µM (retest, dose inferred, filed as 0.5).
The mark [8] stands for this setting: at 50.0 µM (retest, dose inferred, filed as 5.0).

Molecules are shown by their SMILES. The panel holds about 79,000 compounds, 15% with a hit somewhere; the sample as a whole holds those more often. Values without a mark were called inactive. Active and inactive are the calls of the source. No stated cut-off is given here; in the data, active means growth inhibition above about 70%; inactive means the rest.

On to `O=C(O)c1ccc(/C=C2\COc3ccccc3C2=O)cc1`, for which the growth inhibition in test [1] (setting [7]) was 5%; in test [1] (setting [8]) it was 85% (active); in test [1] (at 50.0 µM) it was 62.6%; in test [2] (setting [7]), 14%; in test [2] (setting [8]), 92% (active); in test [2] (at 50.0 µM) it was 67%. Besides, the growth inhibition in test [3] (setting [7]) was 13%; in test [3] (setting [8]), 96% (active); in test [3] (at 50.0 µM), 83.1% (active); in test [4] (setting [7]), 5%; in test [4] (setting [8]), 80% (active); in test [4] (at 50.0 µM), 52.8%. For the same molecule, the growth inhibition in test [5] (setting [7]) is 24%; in test [5] (setting [8]), 94% (active); in test [5] (at 50.0 µM) it was 68.2%; in test [6] (setting [7]) it was 4%; in test [6] (setting [8]) it was 91% (active); in test [6] (at 50.0 µM), 84.5% (active).

With `CC/C(=N\NS(=O)(=O)c1ccc(C)cc1)c1cccc(OC)c1`, the growth inhibition was 34% in test [1] (setting [7]); 47% in test [1] (setting [8]); 69.6% in test [1] (at 50.0 µM); 12% in test [2] (setting [7]); 37% in test [2] (setting [8]); 40.6% in test [2] (at 50.0 µM). The growth inhibition in test [3] (setting [7]) was 50%; in test [3] (setting [8]), 90% (active); in test [3] (at 50.0 µM), 88.8% (active); in test [4] (setting [7]), 37%; in test [4] (setting [8]), 78% (active); in test [4] (at 50.0 µM), 51.2%. For the same molecule, the growth inhibition in test [5] (setting [7]) is 43%; in test [5] (setting [8]), 86% (active); in test [5] (at 50.0 µM) it was 36.6%; in test [6] (setting [7]), 36%; in test [6] (setting [8]), 87% (active); in test [6] (at 50.0 µM) it was 92.2% (active).

For the molecule `COC(=O)c1[nH]cnc1/N=N/N(C)C`, the growth inhibition in test [1] (setting [7]) was 98% (active); in test [1] (setting [8]), 98% (active); in test [1] (at 50.0 µM), 98.8% (active); in test [2] (setting [7]), 99% (active); in test [2] (setting [8]), 99% (active); in test [2] (at 50.0 µM) it was 98.9% (active). In addition, the growth inhibition in test [3] (setting [7]) is 99% (active); in test [3] (setting [8]) it was 99% (active); in test [3] (at 50.0 µM), 99.5% (active); in test [4] (setting [7]), 99% (active); in test [4] (setting [8]) it was 98% (active); in test [4] (at 50.0 µM), 99% (active). Besides, the growth inhibition in test [5] (setting [7]) is 49%; in test [5] (setting [8]), 49%; in test [5] (at 50.0 µM), 98.8% (active); in test [6] (setting [7]), 98% (active); in test [6] (setting [8]), 99% (active); in test [6] (at 50.0 µM) it was 99.3% (active).

For `C[N+](C)([O-])CCOc1cc2c(c3ccccc13)-c1ccccc1C2=O`, the growth inhibition in test [1] (setting [7]) is 1%; in test [1] (setting [8]) it was 63%; in test [1] (at 50.0 µM), 83.8% (active); in test [2] (setting [7]), -1%; in test [2] (setting [8]) it was 7%; in test [2] (at 50.0 µM), -4.3%. Also, the growth inhibition is -4% in test [3] (setting [7]); 19% in test [3] (setting [8]); -8.2% in test [3] (at 50.0 µM); -5% in test [4] (setting [7]); 5% in test [4] (setting [8]); 13% in test [4] (at 50.0 µM). The growth inhibition is -5% in test [5] (setting [7]); 4% in test [5] (setting [8]); 0.15% in test [5] (at 50.0 µM); 1% in test [6] (setting [7]); 13% in test [6] (setting [8]); 16.9% in test [6] (at 50.0 µM).

Regarding `O=S(=O)(O)N=Nc1ccc(O)cc1`, the growth inhibition in test [1] (setting [7]) was 65%; in test [1] (setting [8]) it was 98% (active); in test [1] (at 50.0 µM), 91.5% (active); in test [2] (setting [7]), 1%; in test [2] (setting [8]), 99% (active); in test [2] (at 50.0 µM), 94.3% (active). Also, the growth inhibition in test [3] (setting [7]) is 17%; in test [3] (setting [8]), 98% (active); in test [3] (at 50.0 µM) it was 93.2% (active); in test [4] (setting [7]) it was -8%; in test [4] (setting [8]) it was 98% (active); in test [4] (at 50.0 µM) it was 91% (active). The growth inhibition in test [5] (setting [7]) is -12%; in test [5] (setting [8]), 98% (active); in test [5] (at 50.0 µM), 92.8% (active); in test [6] (setting [7]), 37%; in test [6] (setting [8]) it was 98% (active); in test [6] (at 50.0 µM), 91.5% (active).

Consider `OC1(CCc2ccccc2)COC(C(F)(F)F)(C(F)(F)F)C1` (stereo not given), for which the growth inhibition in test [1] (setting [7]) was 18%; in test [1] (setting [8]), 24%; in test [1] (at 50.0 µM), 76.4% (active); in test [2] (setting [7]) it was 16%; in test [2] (setting [8]), 18%; in test [2] (at 50.0 µM), 66%. Also, the growth inhibition in test [3] (setting [7]) is 14%; in test [3] (setting [8]), 23%; in test [3] (at 50.0 µM) it was 78.4% (active); in test [4] (setting [7]) it was 1%; in test [4] (setting [8]) it was 23%; in test [4] (at 50.0 µM), 52.8%. Besides, the growth inhibition in test [5] (setting [7]) was 5%; in test [5] (setting [8]), 21%; in test [5] (at 50.0 µM) it was 61.1%; in test [6] (setting [7]), 26%; in test [6] (setting [8]) it was 30%; in test [6] (at 50.0 µM) it was 74.8% (active).

Turning to `O=Nc1c(O)ccc2ccccc12.[Fe].[Na+]`, the growth inhibition was 7% in test [1] (setting [7]); 97% (active) in test [1] (setting [8]); 97.2% (active) in test [1] (at 50.0 µM); 14% in test [2] (setting [7]); 98% (active) in test [2] (setting [8]); 97.7% (active) in test [2] (at 50.0 µM). Further, the growth inhibition in test [3] (setting [7]) is 8%; in test [3] (setting [8]) it was 98% (active); in test [3] (at 50.0 µM), 98.5% (active); in test [4] (setting [7]) it was -2%; in test [4] (setting [8]) it was 96% (active); in test [4] (at 50.0 µM) it was 96.6% (active). Further, the growth inhibition in test [5] (setting [7]) is 13%; in test [5] (setting [8]) it was 98% (active); in test [5] (at 50.0 µM), 97.6% (active); in test [6] (setting [7]) it was 4%; in test [6] (setting [8]), 97% (active); in test [6] (at 50.0 µM), 96.2% (active).

In the case of `O=C(c1ccc([N+](=O)[O-])cc1)N1CCCSC1=S`, the growth inhibition was 19% in test [1] (setting [7]); 27% in test [1] (setting [8]); 26.8% in test [1] (at 50.0 µM); -7% in test [2] (setting [7]); 12% in test [2] (setting [8]); 22.2% in test [2] (at 50.0 µM). The growth inhibition is 10% in test [3] (setting [7]); 21% in test [3] (setting [8]); 31.6% in test [3] (at 50.0 µM); 21% in test [4] (setting [7]); 27% in test [4] (setting [8]); 27.2% in test [4] (at 50.0 µM). In addition, the growth inhibition was 6% in test [5] (setting [7]); 11% in test [5] (setting [8]); 16% in test [5] (at 50.0 µM); 11% in test [6] (setting [7]); 31% in test [6] (setting [8]); 60.5% in test [6] (at 50.0 µM).

For the molecule `Fc1ccc(CN2COc3c(cc(Cl)c4cccnc34)C2)cc1`, the growth inhibition in test [1] (setting [7]) is 9%; in test [1] (setting [8]), 97% (active); in test [1] (at 50.0 µM), 99.2% (active); in test [2] (setting [7]) it was 1%; in test [2] (setting [8]), 97% (active); in test [2] (at 50.0 µM), 99.6% (active). Moreover, the growth inhibition is 2% in test [3] (setting [7]); 99% (active) in test [3] (setting [8]); 99.6% (active) in test [3] (at 50.0 µM); -8% in test [4] (setting [7]); 98% (active) in test [4] (setting [8]); 99.3% (active) in test [4] (at 50.0 µM). Also, the growth inhibition in test [5] (setting [7]) was -5%; in test [5] (setting [8]) it was 99% (active); in test [5] (at 50.0 µM), 99.5% (active); in test [6] (setting [7]) it was 11%; in test [6] (setting [8]), 99% (active); in test [6] (at 50.0 µM), 99.5% (active).

As for `O=C1OCc2cccc3cccc1c23`, the growth inhibition was 7% in test [1] (setting [7]); 84% (active) in test [1] (setting [8]); 88.5% (active) in test [1] (at 50.0 µM); 9% in test [2] (setting [7]); 43% in test [2] (setting [8]); 38.6% in test [2] (at 50.0 µM). In addition, the growth inhibition in test [3] (setting [7]) is 4%; in test [3] (setting [8]), 29%; in test [3] (at 50.0 µM), 70.3% (active); in test [4] (setting [7]), 8%; in test [4] (setting [8]), 38%; in test [4] (at 50.0 µM), 36.5%. Also, the growth inhibition in test [5] (setting [7]) was 11%; in test [5] (setting [8]), 69%; in test [5] (at 50.0 µM), 27.8%; in test [6] (setting [7]) it was 5%; in test [6] (setting [8]), 36%; in test [6] (at 50.0 µM) it was 62%.

(Values after PubChem BioAssay (NCI).)
